Jurkat NFkB inh: inhibitors of the PMA/ionomycin-induced NF-kB reporter in Jurkat cells; PMA/ionomycin-induced NF-kB luciferase reporter, luminescence; inhibition, % at 4 µM; 330,000 tested, 0.53% active; AID 435003; in the data active = inhibition above about 50%
F508del corr: CFTR F508del correction in bronchial cells; CFBE cells, YFP halide quenching; stimulated with forskolin plus potentiator P3; % fluorescence drop versus neutral controls; 350,000 tested, 0.36% active; activity (quench increase), % at 7.58 µM; AID 720511;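 active = mean added fluorescence quench of at least 8% versus neutral control, with both replicates also reaching 8%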;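 also: cells transiently co-express mutant CFTR-F508del with the halide-sensitive YFP; corrector assay measuring rescue of mutant channel to the surface after 24 h compound exposure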
697 NFkB inh: lowers PMA/ionomycin-induced NF-kB signal in 697 B cells | 330,000 tested, 0.33% active | 697 B-cell NF-kB luciferase reporter, 16 h | AID 435022 | inhibition, % at 4 µM; in the data active = inhibition above about 35%
HIF activator: HIF pathway transcriptional activation; 300,000 tested, 0.32% active; activation, % at 7.5 µM (by protocol); U2OS HRE-luciferase reporter, luminescence; normalized: DMSO 0%, desferrioxamine 100%;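 active = mean activation of at least 10% of the iron chelator positive control signal, with at least half of replicates also reaching 10%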
Jurkat NFkB conf: inhibitors of the PMA/ionomycin-induced NF-kB reporter in Jurkat cells, retest. shares compounds with Jurkat NFkB inh. Jurkat NF-kB luciferase, 16 h. inhibition, % at 4 µM. 2,700 tested, 27% active;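 active = inhibition reaching about 45% at 4 µM in either replicate, limit read from the data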
Large screens that a line does not name were inactive (follow-up assays come after a bar, where shown). Sampled rows, rich in hits. Any-hit rate of the full collection: about 0.93%.

COc1ccc(C(=O)Nc2ccc3[nH]c(-c4cccc(OC)c4)cc(=O)c3c2)cc1	Jurkat NFkB inh 85 | Jurkat NFkB conf 49
Oc1[nH]c2ccccc2c1N=Nc1ccccn1	none (no result: Jurkat NFkB inh, 697 NFkB inh, HIF activator)
C=CCNC(=O)c1ccc(Cn2c(=S)[nH]c3cc4c(cc3c2=O)OCO4)cc1	none (no result: F508del corr)
CC(=O)N1[C@H](CO)[C@@H](c2ccccc2)C12CN(C(=O)Nc1ccccc1F)C2	none (no result: Jurkat NFkB inh, 697 NFkB inh, HIF activator)
CCCCCCCOc1ccc(OC(=O)c2ccncc2)cc1	Jurkat NFkB inh 80 | Jurkat NFkB conf 55
CCCc1cn(CC[C@H]2CC[C@@H](NC(=O)CCN3CCCCC3)[C@@H](CO)O2)nn1	none (no result: Jurkat NFkB inh, 697 NFkB inh, HIF activator)
Cc1c(CC(=O)NCCCCCC(=O)O)c(=O)oc2cc3c(cc12)CCC(C)(C)O3	none
O=C(c1ccccc1)c1nn(-c2ccc(Cl)cc2)c(=O)cc1C(F)(F)F	Jurkat NFkB inh 98 (no result: F508del corr) | Jurkat NFkB conf 80
CC(C)Oc1ccccc1C1CC(=O)Nc2cc3c(cc21)OCO3 (stereo not drawn)	Jurkat NFkB inh 76 (no result: F508del corr) | Jurkat NFkB conf 53
C/C=C/c1cnc2c(c1)C(=O)N([C@@H](C)CO)C[C@H](C)[C@H](CN(C)C(=O)C1CCC1)O2	none (no result: Jurkat NFkB inh, 697 NFkB inh, HIF activator)
C[C@H]1CN([C@@H](C)CO)C(=O)c2cc(C#CCN(C)C)cnc2O[C@H]1CN(C)S(=O)(=O)c1ccccc1	none (no result: Jurkat NFkB inh, 697 NFkB inh, HIF activator)
COc1ccc(-n2c(-c3ccccc3)nnc2-c2ccc(Cl)cc2)cc1	none (no result: F508del corr)
CC(=O)NC12CC3CC(C1)CC(C(=O)OCC(=O)c1ccc4c(c1)OCCO4)(C3)C2	none (no result: F508del corr) | Jurkat NFkB conf inactive
Cc1cc2c(cc1C)C(c1ccccc1OC(C)C)CC(=O)N2 (stereo not drawn)	Jurkat NFkB inh 52, F508del corr 12 | Jurkat NFkB conf inactive
Fc1cccc(F)c1CSc1nc2ccccc2[nH]1	none (no result: F508del corr) | Jurkat NFkB conf inactive
O=[N+]([O-])c1ccc2nc(-c3ccc(Cl)cc3)n(OCc3ccccc3)c2c1	none (no result: F508del corr) | Jurkat NFkB conf inactive
CCCOc1ccc(/C=N/Nc2cc(N3CCOCC3)ncn2)c(O)c1	Jurkat NFkB inh 55 | Jurkat NFkB conf 76
C[C@H]1CN([C@@H](C)CO)C(=O)c2cccc(NS(=O)(=O)c3ccc(F)cc3)c2O[C@H]1CN(C)C(=O)Nc1cccc2ccccc12	none (no result: Jurkat NFkB inh, 697 NFkB inh, HIF activator)
CCn1c(SCC(=O)Nc2nc(C)cs2)nnc1-c1ccco1	none (no result: F508del corr)
CC(C)(C)c1ccc(/C=N/Nc2cccc(C(=O)O)c2)cc1	none
C[C@@H]1CCCCO[C@@H](CN(C)S(=O)(=O)c2cn(C)cn2)[C@@H](C)CN([C@@H](C)CO)C(=O)c2cc(NS(=O)(=O)c3ccccc3)ccc2O1	none (no result: Jurkat NFkB inh, 697 NFkB inh, HIF activator)
Cc1nn(-c2ccccn2)c(C)c1Oc1ccccc1O	none (no result: F508del corr)
NC(=O)CC(NC(=O)Cc1ccc(Br)cc1)c1ccc(NCC2CC2)c([N+](=O)[O-])c1 (stereo not drawn)	Jurkat NFkB inh 51 | Jurkat NFkB conf inactive
CCCN1C(=O)CC(c2ccco2)Sc2ccccc21 (stereo not drawn)	none
C[C@H](O)C#Cc1ccc([C@H]2[C@@H](CO)N3CCCCN(CC4CCOCC4)C[C@@H]23)cc1	none (no result: Jurkat NFkB inh, 697 NFkB inh, HIF activator)
COc1ccc(CCNc2cc(N3CCN(C(=O)c4ccc(C)cc4)CC3)ccc2[N+](=O)[O-])cc1OC	Jurkat NFkB inh 75 (no result: F508del corr) | Jurkat NFkB conf 67
COc1ccc(Br)c(C(=O)Nc2nc3ccccc3[nH]2)c1	none
O=S1(=O)C=CC(Nc2cccc(Cl)c2)C1 (stereo not drawn)	Jurkat NFkB inh 50 | Jurkat NFkB conf inactive
CCCNC(=O)Nc1ccc2c(c1)OC[C@@H](C)N(C(=O)CC)C[C@@H](C)[C@@H](OC)CN(C)C2=O	none (no result: Jurkat NFkB inh, 697 NFkB inh, HIF activator)
COc1ccc(S(=O)(=O)N2C[C@H](O)COC[C@H]3O[C@H](CC(=O)NCc4ccc(Cl)c(Cl)c4)CC[C@@H]32)cc1	none (no result: Jurkat NFkB inh, 697 NFkB inh, HIF activator)
C[C@@H]1CN([C@@H](C)CO)C(=O)Cc2cc(NC(=O)Cn3cnnn3)ccc2O[C@H]1CN(C)C	none (no result: Jurkat NFkB inh, 697 NFkB inh, HIF activator)
CC(/C=N/NC(=O)c1n[nH]c2c1CCC2)=C\c1ccccc1	none (no result: F508del corr)
COc1ccc(CCNc2cc(N3CCN(C(=O)c4ccccc4F)CC3)ccc2[N+](=O)[O-])cc1OC	Jurkat NFkB inh 58 (no result: F508del corr) | Jurkat NFkB conf 67
Cc1nc2ccccc2c(=O)n1/N=C/c1ccccn1	none (no result: F508del corr)
O=C(Nc1nc2ccccc2[nH]1)c1ccc(F)cc1	none | Jurkat NFkB conf inactive
CC(C)CNC(=O)c1c(N)n(/N=C/c2ccccn2)c2nc3ccccc3nc12	none (no result: F508del corr)
COc1ccc(S(=O)(=O)Nc2cccc(-c3ccc4nncn4n3)c2)cc1F	Jurkat NFkB inh 58 (no result: F508del corr) | Jurkat NFkB conf 50
COCc1cn(CC[C@H]2CC[C@@H](NC(=O)Cc3cccnc3)[C@H](CO)O2)nn1	none (no result: Jurkat NFkB inh, 697 NFkB inh, HIF activator)
COc1cc(C2CC(=O)c3cnc(N4CCN(Cc5ccccc5)CC4)nc3C2)cc(OC)c1OC (stereo not drawn)	Jurkat NFkB inh 59 (no result: F508del corr) | Jurkat NFkB conf inactive
CC(C)Nc1ccc(C(CC(N)=O)NC(=O)c2ccc(Br)cc2)cc1[N+](=O)[O-] (stereo not drawn)	Jurkat NFkB inh 59 | Jurkat NFkB conf inactive
CC(C)Nc1ccc(C(CC(N)=O)NC(=O)c2ccccc2)cc1[N+](=O)[O-] (stereo not drawn)	none
COc1ccc2oc(C(=O)Nc3nc4ccccc4[nH]3)c(C)c2c1	none | Jurkat NFkB conf inactive
COC(=O)[C@@]1(CCS(=O)(=O)c2ccccc2)COC(c2ccc(OCCCO)cc2)=N1	none (no result: Jurkat NFkB inh, 697 NFkB inh, HIF activator)
CCOCCCNC(=S)Nc1ccc2nc3n(c(=O)c2c1)CCCCC3	none
Cc1ccc(S(=O)(=O)NCc2ccncc2)cc1C	Jurkat NFkB inh 52 | Jurkat NFkB conf 55
O=[N+]([O-])c1ccc(O)c(/C=N/Nc2ccc(Cl)nn2)c1	Jurkat NFkB inh 53, HIF activator 64 (no result: F508del corr) | Jurkat NFkB conf 78
C=CC[n+]1c(/C=C2\C=Cc3cc(C)ccc3N2CC)ccc2ccccc21	Jurkat NFkB inh 78 | Jurkat NFkB conf inactive
O=S(=O)(NCc1ccncc1)c1ccc(F)c(F)c1	none (no result: Jurkat NFkB inh, 697 NFkB inh, HIF activator)
COc1ccc(Cn2c(SCc3ccc(C)cc3)nc3cc(OC)c(OC)cc3c2=N)cc1Cl	Jurkat NFkB inh 64 (no result: F508del corr) | Jurkat NFkB conf 63
CCCCCCCOc1ccc(OC(=O)c2cccnc2)cc1	Jurkat NFkB inh 85 (no result: F508del corr) | Jurkat NFkB conf 53
COc1ccc(COc2cc(-c3cccc(OC)c3)nc3ccc(N)cc23)cc1	Jurkat NFkB inh 52 | Jurkat NFkB conf inactive
Cc1cc(NC(=O)CSc2nnc(-c3ccccc3)c(-c3ccccc3)n2)no1	Jurkat NFkB inh 60 | Jurkat NFkB conf inactive
CCOc1cc(CNCCc2ccc(S(N)(=O)=O)cc2)ccc1OCc1ccc(Cl)cc1	Jurkat NFkB inh 54 (no result: F508del corr) | Jurkat NFkB conf inactive
Cc1noc(C)c1S(=O)(=O)N(C)C[C@H]1Oc2ccc(NC(=O)C3CC3)cc2CC(=O)N([C@H](C)CO)C[C@@H]1C	none (no result: Jurkat NFkB inh, 697 NFkB inh, HIF activator)
Cc1cc(/C=C2\SC(=O)N(C)C2=O)c(C)n1-c1ccc(S(N)(=O)=O)cc1	none
CO[C@H]1CN(C)C(=O)c2ccc(NC(=O)C3CC3)cc2OC[C@H](C)N(C)C[C@H]1C	none (no result: Jurkat NFkB inh, 697 NFkB inh, HIF activator)
COc1ccc(C(=O)N2CCN(c3ccc([N+](=O)[O-])c(NCCc4ccc(OC)c(OC)c4)c3)CC2)cc1	Jurkat NFkB inh 73 (no result: F508del corr) | Jurkat NFkB conf 75
O=C(c1ccccn1)N1CC2(C1)[C@H](c1ccccc1)[C@@H](CO)N2Cc1cccnc1	none (no result: Jurkat NFkB inh, 697 NFkB inh, HIF activator)
CCC(=O)N(C)C[C@@H]1Oc2cc(C#CCOC)ccc2S(=O)(=O)N([C@H](C)CO)C[C@@H]1C	none (no result: Jurkat NFkB inh, 697 NFkB inh, HIF activator)
O=C(c1cn(-c2ccccc2)nc1-c1ccccc1)N1CCN(c2ccccn2)CC1	none
C/C=C/c1ccc([C@@H]2[C@@H](CO)N(C(C)=O)C23CN(C(=O)NC2CCCC2)C3)cc1	none (no result: Jurkat NFkB inh, 697 NFkB inh, HIF activator)
COc1ccc(CCNc2ccc(C(=O)O)cc2[N+](=O)[O-])cc1OC	none
